# Reference: PubChem BioAssay (NCI)
# This is part of a sample that, as a whole, favours compounds with a hit. Of some 83,000 tested, about 20% had one in any assay.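 96-well plates, one dose, 48 hours. Percent growth reported; active if below 10.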 A number with no mark means an inactive call. Calls of active or inactive are those of the source.
# What was measured:
# Experiment in all cases: NCI-60 one-dose screen, 48 h (100 = growth as untreated, 0 = no growth, -100 = all killed)
# Details in all cases: 10 µM unless noted
# NCI-H23 lung = test system: NCI-H23 lung
# NCI-H226 lung = test system: NCI-H226 lung
# NCI-H322M lung = test system: NCI-H322M lung
# HOP-62 NSCLC = test system: HOP-62 NSCLC
# NCI-H460 lung = test system: NCI-H460 lung
# HOP-92 NSCLC = test system: HOP-92 NSCLC
# NCI-H522 lung = test system: NCI-H522 lung
# A549/ATCC NSCLC = test system: A549/ATCC NSCLC
# 786-0 renal = test system: 786-0 renal
# COLO 205 colon = test system: COLO 205 colon
# DU-145 prostate = test system: DU-145 prostate
# K-562 leukemia = test system: K-562 leukemia
# MALME-3M melanoma = test system: MALME-3M melanoma
# MDA-MB-231 breast = test system: MDA-MB-231 breast
# RXF 393 renal = test system: RXF 393 renal
# SF-268 CNS = test system: SF-268 CNS
# SF-295 CNS = test system: SF-295 CNS
# SF-539 CNS = test system: SF-539 CNS
# UACC-257 melanoma = test system: UACC-257 melanoma
# M14 melanoma = test system: M14 melanoma
SMILES,growth (NCI-H23 lung),growth (NCI-H226 lung),growth (NCI-H322M lung),growth (HOP-62 NSCLC),growth (NCI-H460 lung),growth (HOP-92 NSCLC),growth (NCI-H522 lung),growth (A549/ATCC NSCLC),growth (786-0 renal),growth (COLO 205 colon),growth (DU-145 prostate),growth (K-562 leukemia),growth (MALME-3M melanoma),growth (MDA-MB-231 breast),growth (RXF 393 renal),growth (SF-268 CNS),growth (SF-295 CNS),growth (SF-539 CNS),growth (UACC-257 melanoma),growth (M14 melanoma)
CCN(CC)CC(O)COc1c(Br)c(Br)c(Br)c2c1OC(C)(C)C2 (stereo not given),96.1%,46.4%,60.7%,96.8%,27.7%,28.1%,145%,132%,51.3%,67.7%,117%,23.9%,-30.1% (active),44.7%,99.4%,83%,1.69% (active),108%,140%,41.3%
CCCc1c(OC(=O)c2ccccc2)nc2[nH]c(=O)sc2c1C,99%,89.9%,101%,95.6%,103%,93.3%,87.4%,99.6%,106%,101%,106%,112%,95.1%,104%,101%,97.1%,102%,99%,98.5%,99.4%
OCCn1cc(-c2nc(-c3c[nH]c4ncccc34)cs2)c2ccccc21,71.9%,58%,74.8%,74.7%,78.6%,58%,58.6%,77.5%,95.1%,85.9%,93.5%,54.2%,115%,66.4%,82.4%,84.1%,81.1%,88.5%,93.1%,97.7%
COc1ccc(/C=N/NC(=O)c2ccc(-n3cc(-c4ccccc4)nn3)cc2)cc1OC,95.2%,92.7%,105%,101%,111%,94.9%,99.6%,104%,98.1%,91.7%,103%,93.2%,77.8%,103%,110%,93.8%,97.7%,102%,103%,82.5%
COc1ccc(C/C(C)=C(/c2ccc(OCCN(C)C)cc2)c2ccc(OC(=O)NCc3ccccc3)cc2)cc1,83.1%,97.7%,80.8%,83.3%,22.9%,38.2%,50.4%,55%,61.1%,20.4%,81.1%,-29.2% (active),88.5%,57.9%,60.3%,72.9%,88%,88.9%,75.8%,25.1%
COc1cc(OC)c(/C=C/C(=O)c2c(OC)cccc2OC)c(OC)c1,-22% (active),47.3%,1.28% (active),40.1%,9.67% (active),-1.46% (active),-22.7% (active),6.84% (active),16.5%,-13.4% (active),6.79% (active),10.5%,51.4%,15%,-60.8% (active),32%,1.38% (active),-11.4% (active),43.6%,-44.3% (active)
COc1ccc(-c2nc3cc(C(=O)NCc4ccccc4)ccc3n2C2CCCCC2)cc1,99.6%,102%,81%,90.1%,72.2%,92.8%,76.8%,74%,70.8%,64.7%,82.8%,41.1%,102%,77.5%,90.2%,79.4%,51%,60.2%,96.7%,78.1%
O=C1c2ccc3c4c5ccc(c24)C(=O)N1CCCOCCCCOCCCNCc1ccc(cc1)CNCCCOCCCCOCCCN(C3=O)C5=O,-52.3% (active),72.8%,0.552% (active),33.6%,3.03% (active),45.8%,-39.2% (active),-40.1% (active),-6.67% (active),-71% (active),8.84% (active),-19.3% (active),-90.7% (active),-11.7% (active),30.3%,2.25% (active),91.5%,-85.7% (active),-78.9% (active),-85.3% (active)
COC(=O)/C=C1/SC(=Nc2ccc(C(F)(F)F)cc2)N(CCc2c[nH]c3ccc(O)cc23)C1=O,18.6%,1.54% (active),6.96% (active),-26.6% (active),-60% (active),-54% (active),-40.6% (active),18.1%,-59.5% (active),-58.9% (active),12.7%,19.9%,-13.8% (active),-13.9% (active),-50.9% (active),-5.68% (active),14.2%,-37.3% (active),9.58% (active),0.0712% (active)
Cc1cc(S(=O)(=O)/N=C(\N)n2nc(C)c(C)c2C)c(SCc2ccccc2)cc1Cl,54.6%,78.6%,86.2%,91.7%,81.2%,50.3%,17.2%,52.9%,77.2%,114%,98.1%,30.9%,94.1%,89.6%,72.9%,86.6%,54.3%,98.8%,73.4%,74.6%
CC(=O)Oc1ccc(/C(=C(\C)c2ccc(Cl)cc2)c2ccc(OCCN3CCCCC3)cc2)cc1,46.9%,70.7%,84.7%,52.8%,20.2%,49.4%,21.2%,31.7%,-35.5% (active),-52.4% (active),61.9%,-47% (active),-6.44% (active),50.8%,29.3%,58.6%,9.07% (active),28.2%,-34.9% (active),-35.1% (active)
CCN(CC)CCn1c2ccc(O)cc2c2sc3cc(O)ccc3c(=O)c21,25.8%,68.2%,30%,38.4%,8.46% (active),60.5%,35.1%,21.6%,27%,30.3%,43.6%,14.8%,15.6%,43.5%,26.6%,42%,17.6%,18.1%,55.4%,19.6%
Cc1ccccc1/C=C/C(=O)c1cccc(OCCCCOc2cccc(C(=O)/C=C/c3ccccc3C)c2)c1,94.6%,91.7%,92.1%,102%,98.1%,93.6%,85.8%,84.2%,96.4%,106%,98%,97.1%,96.9%,95%,98.6%,102%,97.7%,105%,92.2%,97.9%
O=C(Nc1ccc(Oc2cccc(F)c2)c(Cl)c1)c1cccnc1,44.9%,56.9%,50.8%,34%,24.7%,63.4%,36.2%,35.5%,40.9%,22.7%,21.8%,16.2%,47.2%,60.2%,13.5%,53.7%,40.1%,4.06% (active),56.1%,15.9%
O=C(c1nn(-c2ccccc2)c2c1CC(NCc1ccc(F)cc1)CC2)N1CCCCC1 (stereo not given),95.3%,103%,98.2%,114%,117%,92.5%,89.3%,103%,96.4%,108%,108%,91%,102%,110%,107%,93%,102%,106%,101%,95.3%
